# Compound activity deposited in PubChem by National Center for Advancing Translational Sciences (NCATS).
# Compounds with a hit are over-represented: about 10% of the library has one in this group of screens.
# Luc counter = Counterscreen for Luciferase (Kinase-Glo TM) Inhibition; Kinase-Glo luciferase, ATP luminescence, 8 min; Potency, µM (doses to about 38.3 µM), for the others: at the top dose activity change, negative = inhibition, usual class: inhibitors; 200,000 compounds, 0.28% hits; active = well fitted inhibition curve with a large enough effect; inconclusive = small, poorly fitted or top-dose-only effect; also: potency is read from the fitted curve at half-maximal effect; nearly all actives have a fitted effect of over 60% in size
#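 Kinase-Glo luciferase light output from ATP and luciferin was measured with 10 uM ATP, within the enzyme's linear range. Buffer: 50 mM imidazole pH 7.2, 50 mM KCl, 7 mM MgCl2, 0.01% Tween 20, 0.05% BSA; luminescence read after 8 min at ambient temperature.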
# ALDH1A1 block = qHTS Assay for Inhibitors of Aldehyde Dehydrogenase 1 (ALDH1A1); Aldehyde dehydrogenase 1A1 (Homo sapiens), P00352; Purified ALDH1A1, NADH fluorescence, propionaldehyde substrate; Potency, µM (highest dose often 75.3 µM), inactives show top-dose activity, negative = inhibition, actives largely listed as inhibitors; 220,000 compounds, 7.3% hits; AID 1030, 2008;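 also: potency is read from the fitted curve at half-maximal effect; plate controls were no enzyme wells and a reference inhibitor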
# Target sequence (P00352 whole entry, looked up): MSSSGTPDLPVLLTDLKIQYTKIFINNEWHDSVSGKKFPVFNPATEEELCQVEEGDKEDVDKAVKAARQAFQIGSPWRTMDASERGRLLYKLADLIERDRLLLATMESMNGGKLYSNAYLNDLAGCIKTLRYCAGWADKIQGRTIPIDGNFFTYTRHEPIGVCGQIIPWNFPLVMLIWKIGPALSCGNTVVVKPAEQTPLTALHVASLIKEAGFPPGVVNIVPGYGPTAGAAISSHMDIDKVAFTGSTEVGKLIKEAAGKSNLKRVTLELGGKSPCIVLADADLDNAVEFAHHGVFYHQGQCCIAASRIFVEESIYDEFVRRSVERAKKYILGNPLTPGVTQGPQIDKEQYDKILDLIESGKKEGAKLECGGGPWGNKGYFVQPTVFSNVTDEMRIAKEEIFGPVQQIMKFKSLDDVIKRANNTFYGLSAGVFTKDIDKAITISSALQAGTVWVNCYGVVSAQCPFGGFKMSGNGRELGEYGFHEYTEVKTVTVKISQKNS
# HPGD inh = qHTS Assay for Inhibitors of HPGD (15-Hydroxyprostaglandin Dehydrogenase) | 15-hydroxyprostaglandin dehydrogenase [NAD(+)] (Homo sapiens), P15428 | Potency, µM, for inactives: at the top dose activity change, negative = inhibition, most hits filed as inhibitors | AID 894, 2007 | 150,000 compounds, 4.3% hits | purified HPGD, NADH fluorescence kinetic, PGE2 substrate; also: potency is read from the fitted curve at half-maximal effect
#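 NADH formation kinetics: reaction with 30 uM PGE2 and 1 mM NAD+ (final), 20 nM enzyme, Tris-HCl pH 8 with Tween 20, after 15 min compound preincubation at room temperature. Fluorescence change, last versus first of five reads.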
# PNC assembly inh = High Content Assay for Compounds that inhibit the Assembly of the Perinucleolar Compartment | activity change (PNC), negative = inhibition, % at 10 µM | 140,000 compounds, 3.1% hits | PC3M PTB-GFP, PNC prevalence imaging, 16 h; active compounds read low;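 active = readout at or below -70, meaning at least 70% loss of cells showing the perinucleolar compartment, a nuclear body marking cancer cells; inconclusive = readout between -30 and a set limit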;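 also: plate controls were DMSO wells for no effect and camptothecin positive control wells for full effect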
#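 Compounds are pinned in duplicate onto adhered PC3M cells stably expressing GFP-tagged PTB and incubated 16 h at 37 C. Cells are then fixed, nuclei stained with Hoechst, and PNC-positive cells counted.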
# LMNA splice mod = qHTS Assay for Modulators of Lamin A Splicing; HeLa LMNA splicing GFP/RFP minigene ratio, 48 h; Potency, µM (titrated, usually from 46.1 µM), for the others: top-dose ratio change, negative = inhibition, hits mostly inhibitors; 200,000 compounds, 0.01% hits; AID 1487, 2009; active = well fitted inhibition curve with a large enough effect in the signal ratio, with a control signal flat, not every such curve was filed as active; inconclusive = small, poorly fitted or top-dose-only effect, or effect the other way, or a change in a side signal; the % refers to the signal ratio; also: potency is read from the fitted curve at half-maximal effect
#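 S3 HeLa cells stably expressing lamin A-EGFP splicing minigene plus DsRed2, 600 cells/well, 48 h compound exposure at 37C. Laser-scanning cytometry; analysed as GFP (500-530 nm)/RFP (575-640 nm) total intensity ratio; 0.5% DMSO vehicle.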
# Active calls of the source: *; ? = inconclusive; / = no result given; [ ] = remark or other dose. Unless noted, calls follow the shape of the dose curve; as a rule, active = well fitted inhibition curve with a large enough effect (not every such curve was filed as active); inconclusive = small, poorly fitted or top-dose-only effect, or another doubt; inactive = no such curve, though single readings can be large or run the other way. Unless noted, % is scaled to controls: 0 for no effect and ±100 for the full control effect.
SMILES,Luc counter,ALDH1A1 block,HPGD inh,PNC assembly inh,LMNA splice mod
CC(=O)c1cc(F)c(N2CCCCCC2)cc1C,-4%,8%,-22%,-21,-2%
COc1cccc(CN2CCCN(CC(=O)Nc3ccc4c(c3)OCCO4)S2(=O)=O)c1,/,/,/,/,-5%[46 µM]
N#Cc1c(N)n[nH]c1-c1cc2c([nH]1)CCCC2,2%,1%,-20%,-100*,-10%
CN(/C=C/c1c([N+](=O)[O-])c(=O)n(C)c(=O)n1C)c1ccccc1,-1%,4%,/,/,?
O=C(CCNS(=O)(=O)c1cccc2nonc12)NCCc1ccc(Cl)cc1,4%,20µM*,-5%,25,-11%
Nc1cccc2nc3ccccc3cc12,1%,?,?,-113*,?
C/C(=N\NC(=S)NCc1ccccc1)c1ccco1,-3%,32µM*,/,/,/
CCOc1ccc(NS(=O)(=O)c2ccc3[nH]cc(C(=O)N(C)C4CCCCC4)c(=O)c3c2)cc1,/,/,/,/,8%[46 µM]
Cc1ccc(C)c(NC(=O)CSc2ccc(-c3ccco3)nn2)c1,2%,3.2µM*,-21%,-5,-2%
NNC(=O)c1cccc(COc2ccc(Br)cc2)c1,-1%,0.63µM*,-6%,?,-10%
COc1cccc(N2C(=O)CSC23C(=O)N(CC(=O)NCc2ccc(C)cc2)c2ccccc23)c1 (centres undefined),/,/,/,/,-14%[46 µM]
O=C(O)c1c[nH]c2cc(OCc3ccccc3)ccc2c1=O,-8%[7.66 µM],?,?,/,/
CCC(CC)C(=O)NC1CC(=O)N(c2ccc3c(c2)OCCO3)C1 (centres undefined),/,/,/,/,-2%[46 µM]
COc1ccc(-c2cc(=O)c3c(O)c(OC)c(OC)c(OC)c3o2)cc1OC,1%,20µM*,-14%,/,?
O=c1/c(=C/c2ccco2)sc2n1CN(c1cccc(Br)c1)CN=2,0%,?,25µM*,?,3%
N#C/C(=C\c1ccc(N2CCOCC2)o1)C(=O)NCCc1ccccc1,4%,?,/,/,8%[46 µM]
O=C(CCSc1nc(-c2ccco2)cc(C(F)(F)F)n1)N1CCN(c2ccccn2)CC1,-1%,?,-17%,?,?
CCCC1(C(=O)OC)C=C2C(=C(C(C)C)C(=O)C2C)CN1 (centres undefined),-2%,?,-8%,/,/
COc1cccc(CN2CCN(Cc3nc(-c4cccc(F)c4F)oc3C)CC2=O)c1,-1%,25µM*,/,/,?
Cc1ccc(C(=O)N/N=C2\CCSC2)cc1[N+](=O)[O-],1%,13µM*,-7%,24,-9%
CCOc1ccc(NC(=O)COc2ccc(C(=O)NCCc3ccccc3)cc2)cc1,/,-1%,/,-105*,-11%
CC1=C(C(=O)OC(C)C)C(c2coc3ccccc3c2=O)C2=C(CCCC2=O)N1 (centres undefined),-4%,7%,0%,-81*,4%
CCCC(=O)NC(=S)Nc1ccccc1C(=O)OC,1%,?,-28%,-108*,8%
O=C1c2ccccc2S(=O)(=O)N1CC(O)Cn1ccc2ccccc21 (centres undefined),2%,13µM*,-19%,30,10%
Cc1ccc(CNC(=O)CCCOc2cc(=O)n(C)c3ccccc23)o1,2%,20µM*,-23%,6,-17%
SMILES,Luc counter,ALDH1A1 block,HPGD inh,PNC assembly inh,LMNA splice mod
COC(=O)c1ccc(CSc2nnc(NCc3ccccc3)s2)o1,3%,-14%,14µM*,-29,1%
CCOc1ccccc1N1CSC2=C(C#N)C(c3c(OC)ccc4ccccc34)CC(=O)N2C1 (centres undefined),1%,4.5µM*,7.1µM*,-106*,2%
CCn1c(SCc2ccccc2)nnc1C1CCN(S(=O)(=O)c2ccc(OC)cc2)CC1,3%,5µM*,-12%,64,-1%
CC1CC(C)CN(C(=O)c2ccc(CSc3nc4ccncc4[nH]3)cc2)C1 (centres undefined),1%,0%,5.6µM*,39,?
Cc1ccc(S(=O)(=O)NCCOc2nc(N(C)C)nc(N(C)C)n2)cc1,/,-10%,/,/,/
CCOC(=O)NC(=O)/C(C#N)=N/Nc1ccc(F)cc1,-1%,-5%,-27%,-10,1%
C#CC1(O)CC(C)N(C)C(C)C1 (centres undefined),-1%,?,-5%,-91*,-11%
CCc1nnc(SCc2ccc(CSc3nnc(CC)n3N)cc2)n1N,3%,-1%,-6%,28,14%
COCC#Cc1ccc(C2C(C)CCC3C(=O)N4C(CCC(C)C4c4ccc(C#CCOC)cc4)C(=O)N32)cc1 (centres undefined),/,13%[13.5 µM],/,/,/
O=C(COC(=O)Cc1ccc(Br)cc1)NCC1CCCCC1,0%,-9%,/,/,/
COc1ccc(S(=O)(=O)Nc2nnc(C(C)(C)C)s2)cc1,14%,10µM*,10µM*,?,6%
COc1cc(C(=O)NC(=S)N(C)Cc2ccccc2)cc(OC)c1OC,-1%,?,/,/,/
O=C(CSCc1ccccn1)Nc1ccccc1,-3%,7%,-1%,?,8%
COC(=O)c1ccc(NC(=O)CNCc2ccncc2)cc1,3%,22µM*,0%,-19,-6%
COCCn1c(=O)c(-c2ccccc2)nc2cnc(OC)nc21,/,?,/,/,-2%
COc1cc2c(C=O)c3c4c(cc(OC)c(OC)c4c2cc1OC)CCN3C,-1%,?,-23%,/,/
CCOC(=O)N1CCC(N(C(=O)Nc2ccc(Cl)c(Cl)c2)C(C)CC)CC1 (centres undefined),3%,?,20µM*,-11,?
COc1ccc(/C=C/c2cc(OC)c(OC)cc2CC[N+](C)(C)C)cc1,-3%,-8%,?,/,/
COCCCNS(=O)(=O)c1ccc(OC)c(Cl)c1Cl,0%,10µM*,-9%,21,-3%
COc1cc(C(=S)N2CCC(C)CC2)ccc1O,-3%,10µM*,14µM*,5,0%
C/C(=C\c1ccccc1)CN1CCC(C(=O)N2CCC(C)CC2)CC1,-4%,35µM*,-7%,36,1%
Cn1ncc2c(Nc3cccc(F)c3)ncnc21,/,/,/,/,-14%[46 µM]
Cc1nn2c(C)c(C(=O)N3CCN(c4ccccc4)CC3)cnc2c1-c1ccccc1,/,/,/,/,-15%[46 µM]
